Screening data: PubChem BioAssay, several laboratories
MRP1 act: activates MRP-1 | viability increase, % at 10 µM | 0.61% of 140,000 active | AID 799 | H69AR cells + doxorubicin, viability rescue, CellTiter-Glo;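 active = viability gain under doxorubicin at or above a set limit, the compound median plus 3 SD, cut at about 4.7% in these data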;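 note: MRP-1 overexpressing cells given doxorubicin 25 µM after compound pretreatment; 18-22 h compound pretreatment then 72 h with doxorubicin before readout; 0% = doxorubicin-only wells and 100% = vehicle-treated cells without doxorubicin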
MRP reversal: compounds reversing MRP-mediated drug resistance | H69AR cells + 2 uM doxorubicin, CellTiter-Glo, 72 h | differential viability (reversal), % at 10 µM | 0.04% of 85,000 active;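 active = viability drop by adding the cancer drug above about 55%, with treated viability meeting a 40% cutoff, limit read from the data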;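 note: viability without doxorubicin minus viability with 2 µM doxorubicin for each compound; larger differential means the compound sensitizes cells more to doxorubicin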
S1P2 antag: antagonists of human S1P2 receptor; inhibition, % at 5 µM; 0.21% of 97,000 active; cell-based S1P2 antagonist assay, inhibition at 5 uM; O95136; in the data active = inhibition above about 45%;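 note: CRE beta-lactamase reporter cells expressing human S1P2 stimulated with S1P; 0% = agonist at EC80 alone and 100% = agonist plus reference antagonist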
GALR2 blocker: antagonists of human galanin receptor 2 (GALR2) | O43603 | GALR2-expressing cells, antagonist mode | inhibition, % at 4 µM | 0.39% of 140,000 active | AID 828; in the data active = inhibition above about 27%;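 note: cells stimulated with galanin 1-16 at roughly its EC80; 0% = agonist challenge control and 100% = basal control without agonist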
Target sequence (O43603 whole entry, looked up): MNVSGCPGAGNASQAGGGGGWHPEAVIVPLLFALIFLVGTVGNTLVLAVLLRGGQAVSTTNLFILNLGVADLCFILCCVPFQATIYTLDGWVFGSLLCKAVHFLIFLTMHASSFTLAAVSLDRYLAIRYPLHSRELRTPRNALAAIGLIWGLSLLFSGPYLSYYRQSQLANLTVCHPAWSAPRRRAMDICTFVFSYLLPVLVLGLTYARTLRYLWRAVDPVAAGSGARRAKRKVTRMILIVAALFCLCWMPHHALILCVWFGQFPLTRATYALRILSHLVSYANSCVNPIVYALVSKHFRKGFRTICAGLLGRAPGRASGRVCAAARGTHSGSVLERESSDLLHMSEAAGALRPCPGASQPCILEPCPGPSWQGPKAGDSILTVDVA
GALR2 ag: GALR2 (human) receptor agonism; AID 803; O43603; activation, % (test concentration not listed); GALR2-expressing cells, agonist activation read-out; 0.48% of 140,000 active; in the data active = activation above about 5%, passing the limit was not always enough;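 note: 0% = vehicle buffer wells and 100% = reference agonist at full effect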
S1P2 agonist: agonists of human S1P2 receptor; activation, % at 4.5 µM; 0.46% of 97,000 active; S1P2-expressing cell line, agonist reporter read-out; O95136; in the data active = activation above about 16%;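 note: 0% = vehicle low control and 100% = maximal reference agonist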
* marks the source's active call; other numbers are inactive results; · = no result shown. Rows were chosen to be rich in hits. Some 1.7% of all compounds tested hit in one or more screens of this group.

SMILES	MRP1 act	MRP reversal	S1P2 antag	GALR2 blocker	GALR2 ag	S1P2 agonist
CNC(=S)N1CCN(C(=O)C2CCCO2)CC1 (configuration not stated)	0.1	·	·	-2.1	-1.6	·
COc1ccccc1NS(=O)(=O)c1cc([N+](=O)[O-])ccc1N/N=C/c1c(C)[nH]c2ccccc12	-3.6	·	69.3*	8.9	-4.7	-14.6
COc1cc(-c2nn3c(Cc4ccccc4)nnc3s2)cc(OC)c1OC	-2.1	-5.4	-52.7	-31.1	0.9	20.8*
COc1ccc(-c2nc(-c3cccc(C)c3)no2)cc1OC	5.5*	-22.7	-9.3	-4.0	0.8	-2.2
Cc1n[nH]c(=S)n(/N=C/c2ccccn2)c1=O	6.0*	7.6	16.7	-14.7	-1.5	-3.5
Cc1ccnc(SCc2cc(=O)c(OC(=O)c3ccc(Cl)c([N+](=O)[O-])c3)co2)n1	-1.5	·	·	2.8	-0.5	·
Cc1cccc(-c2cc3nc(C)cc(NCCCN(C)C)n3n2)c1	-3.8	9.1	4.6	15.9	-0.1	-4.3
COc1ccc(/C=C(\C#N)C(=O)OCC(=O)NCc2ccc(Cl)cc2)cc1	-4.5	·	·	11.7	-1.5	·
O=C(COc1ccc(Cl)cc1)NCc1nnc(SCC(=O)N2CCCCC2)o1	0.7	8.0	-34.5	-7.0	-0.5	-4.2
O=C(NCc1ccoc1)c1ccc(NC(=O)c2ccccc2Cl)cc1	-1.8	-8.2	11.6	28.7*	-2.4	-12.0
O=C1c2cnc3nc(SCc4ccc(Cl)cc4)nn3c2CC2c3ccccc3CCN12 (configuration not stated)	1.3	·	-18.2	8.5	3.6	21.5*
COC(=O)[C@H]1CCCN1C(=O)Nc1cccc(Oc2c(F)c(F)c(F)c(F)c2F)c1	-0.6	17.1	1.9	8.4	14.2*	-4.2
N#Cc1c(N)n(CCNC(=O)c2ccccc2)c2nc3ccccc3nc12	-2.1	·	·	-3.3	0.5	·
CCCn1c(=NC(=O)c2ccncc2)c(C#N)cc2c(=O)n3cccc(C)c3nc21	·	32.1	·	·	·	·
CSc1ccccc1NC(=O)CN(c1ccccc1Br)S(C)(=O)=O	-1.2	·	·	18.1	-0.1	·
Cc1c(N2C(=O)/C(=C/c3ccccc3)SC2=S)c(=O)n(-c2ccccc2)n1C	8.0*	·	29.7	4.2	-0.3	-4.3
CC(OC(=O)c1ccc([N+](=O)[O-])s1)C(=O)Nc1ncc(Cl)cc1Cl (configuration not stated)	-3.4	·	·	-5.8	-0.6	·
O=C(Cc1ccccc1)Nc1scc(-c2ccccc2)c1C(=O)N1CCOCC1	-1.3	0.9	14.9	1.9	-3.9	-9.7
NS(=O)(=O)c1cccc(NC(=O)CCSc2ccc(Cl)cc2)c1	-2.1	·	·	7.3	-1.4	·
CCOc1ccccc1NC(=O)c1cccc(NC(=O)CC(c2ccccc2)c2ccccc2)c1	8.6*	·	8.6	-22.6	0.1	-5.3
CC(C)c1ccc(C(=O)CSc2ncn[nH]2)cc1	6.6*	22.0	-4.6	2.3	-0.3	1.1
CCCCc1ccc(NC(=O)c2c(C)noc2C)cc1	8.7*	22.3	0.9	18.2	-3.7	-5.4
CCOC(=O)c1c(NC(=O)CN2CCCc3ccccc32)sc(C)c1CC	-0.9	·	·	2.6	-1.2	·
O=C(CSc1ncn[nH]1)NCCC(c1ccccc1)c1ccccc1	9.8*	3.5	14.4	18.2	-2.9	-2.8
O=C1C2C(C(=O)N1/N=C/c1ccc(N3CCCCC3)o1)C1C=CC2C12CC2 (configuration not stated)	-0.4	·	·	14.5	-1.6	·
SMILES	MRP1 act	MRP reversal	S1P2 antag	GALR2 blocker	GALR2 ag	S1P2 agonist
O=C(NC(=S)Nc1ccccc1N1CCOCC1)c1ccc(-c2cccc(Cl)c2)o1	5.2*	·	·	3.3	-0.3	·
Cc1cc(=O)oc2cc3c(cc12)OCCN3	-3.9	8.2	-38.7	-4.6	10.2*	45.8*
N#Cc1cc2c(nc1SCC(=O)N1CCCCC1)CCCC2	0.2	6.1	16.6	-0.3	0.8	31.5*
Cc1c(N2C(=O)/C(=C/c3cccc4ccccc34)SC2=S)c(=O)n(-c2ccccc2)n1C	·	·	27.0	7.2	-1.1	-4.1
Cc1ccc(C)c(N(CC(=O)N/N=C/c2ccc(-c3ccc([N+](=O)[O-])cc3)o2)S(=O)(=O)c2ccccc2)c1	3.3	·	66.8*	14.1	-3.9	-14.6
COCCNc1nc2c(c(=O)n(Cc3ccc(OC)cc3)c(=O)n2C)n1C	-0.7	7.6	-9.3	6.6	-1.3	-7.4
O=C(C#Cc1cccc([N+](=O)[O-])c1)c1ccccc1	-4.2	0.2	74.9*	25.0	-2.9	-9.9
COc1cc2c(cc1OC)C1=C(C#N)CN(CC(=O)O)CN1CC2	-3.2	11.9	-28.0	-8.3	-1.4	22.9*
O=C(NCCc1ccc(Cl)cc1)c1nnc(Cc2ccc(Cl)cc2)o1	1.3	0.3	·	3.3	0.0	·
O=C(Nc1c2ccccc2nc2ccccc12)C(Cl)(Cl)Cl	-0.5	·	-24.1	-11.1	10.2	18.1*
O=C(N/N=C/c1ccccn1)c1cc(-c2ccc3ccccc3c2)n[nH]1	7.5*	·	·	-0.3	1.2	·
CC(C)NC(=O)c1ccc2c(c1)S(=O)(=O)c1ccccc1C2=O	-0.8	-3.3	-45.6	-14.2	2.2	18.2*
COc1ccc(NS(=O)(=O)c2ccc3nc(COc4ccc5ccccc5c4)[nH]c3c2)cc1	-0.8	·	·	1.4	-1.2	·
O=C(OC1CCc2ccccc2C1=O)c1ccccc1O (configuration not stated)	13.5*	-7.7	0.1	-1.6	-2.3	-1.9
Cc1nn(-c2ccccc2)c2c1C(c1ccc([N+](=O)[O-])cc1)N1C(=N2)C(=O)Nc2ccccc21 (configuration not stated)	-4.7	·	·	4.4	-0.3	·
Cc1ccccc1Cn1nc(C)c(NC(=O)c2noc3c2CCc2ccccc2-3)c1C	5.2*	22.9	11.2	6.5	-0.9	-6.0
Fc1cccc(NC(=S)NCCN2CCOCC2)c1	-1.9	·	·	0.9	0.0	·
Cc1nn(C)cc1/C=C1\SC(=S)NC1=O	-3.0	·	-13.6	-23.9	-0.7	2.9
CC1CCC(C(=O)NC(C(=O)NCc2cccnc2)C(C)C)CC1 (configuration not stated)	-0.1	·	-25.1	15.4	-5.4	-7.1
COc1ccc(NS(=O)(=O)c2cc(NC(=O)CNC(=O)c3ccc(C)s3)ccc2Cl)cc1	14.3*	·	·	14.8	-1.2	·
COc1ccc(-c2ocnc2C(=O)Nc2ccccc2N2CCCCC2)cc1	7.2*	-13.1	6.0	-9.0	-0.3	-5.7
CC(C)(C)c1ccc(S(=O)(=O)N2CCSC2)cc1	0.3	·	·	-1.2	0.1	·
CS(=O)(=O)c1nc(-c2ccc(Br)cc2)cc(-c2ccccc2)c1C#N	-3.4	-0.5	1.6	-0.3	-2.7	18.9*
